# In the library only some 2.9% were active in any assay of this set; here they are far more common.
# GLP1R ag: qHTS of GLP-1 Receptor Agonists | Glucagon-like peptide 1 receptor (Homo sapiens), P43220 | 0.007% of 380,000 active | Potency, µM (top dose mostly 45.6 µM), most hits filed as activators | AID 624172, 2012 | HEK293 GLP-1R CRE-luciferase, luminescence, 4-6 h; cells express a hypersensitive GLP-1R form
# Target sequence (P43220 whole entry, looked up): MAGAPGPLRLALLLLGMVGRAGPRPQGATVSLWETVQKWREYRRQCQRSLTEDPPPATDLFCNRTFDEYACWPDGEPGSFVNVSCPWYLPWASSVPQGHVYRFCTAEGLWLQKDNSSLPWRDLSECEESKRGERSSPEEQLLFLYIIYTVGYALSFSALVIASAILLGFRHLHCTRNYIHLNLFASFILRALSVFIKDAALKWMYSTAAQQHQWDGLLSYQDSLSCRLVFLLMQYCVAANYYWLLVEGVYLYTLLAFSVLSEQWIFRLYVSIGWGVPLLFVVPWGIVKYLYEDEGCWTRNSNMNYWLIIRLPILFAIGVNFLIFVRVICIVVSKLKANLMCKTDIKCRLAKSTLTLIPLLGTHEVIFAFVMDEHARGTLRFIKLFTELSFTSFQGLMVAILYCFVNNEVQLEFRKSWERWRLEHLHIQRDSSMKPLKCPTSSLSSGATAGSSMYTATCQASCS
# ClpP mod: qHTS Assay for Activators of ClpP; 1.9% of 340,000 active; purified B. subtilis ClpP, FRET peptide cleavage, 20 min; Potency, µM (doses to about 57.5 µM); ATP-dependent Clp protease proteolytic subunit (Bacillus subtilis (strain 168)), P80244; active = well fitted falling curve with a large enough effect; inconclusive = small, poorly fitted or top-dose-only effect; inactive = no such curve, though single readings can be large or run the other way; note: the source files actives as falling curves though it sought activators and does not explain the sign; nearly all actives have a fitted effect of over 65% in size
# Target sequence (P80244 whole entry, looked up): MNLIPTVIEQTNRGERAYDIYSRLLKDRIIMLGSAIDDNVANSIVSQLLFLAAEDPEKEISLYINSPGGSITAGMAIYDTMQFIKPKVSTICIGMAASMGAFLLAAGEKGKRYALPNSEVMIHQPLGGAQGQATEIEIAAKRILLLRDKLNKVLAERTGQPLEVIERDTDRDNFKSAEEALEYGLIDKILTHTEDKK
#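 Buffer: 100 mM Tris/HCl pH8, 100 mM KCl, 0.05% low protease BSA, 2.5% glycerol, 0.01% Tween-20. ClpP 10 microg/mL final; 20 min RT; delta FRET normalized to ADEP and DMSO controls.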
# p53 reactivator: qHTS assay for re-activators of p53 using a Luc reporter. H1299 p53-A138V BP100-luciferase reporter, luminescence, 24 h. 0.063% of 320,000 active. Potency, µM (top dose mostly 92.2 µM), hits mostly activators. AID 504706, 2011; note: nearly all actives have a fitted effect of over 45% in size
#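 p53-null H1299 cells stably carrying temperature-sensitive p53-A138V and a BP100-luciferase reporter were pinned with compounds (4-point, 1:5 series) and held 24 hrs at 37 deg C. Luminescence was read 10 min after detection reagent.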
# LDHA block: qHTS assay for inhibitors of human lactate dehydrogenase; purified LDHA, NADH/diaphorase-resazurin fluorescence; hits give low values; activity change, % (values are at about 110 or 230 µM); 0.15% of 480,000 active; in the data active = activity change below about -30%; inconclusive = mostly about -25% to -30%
#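 Resorufin fluorescence (ex540/em590), read at 0 and 20 min after diaphorase/resazurin addition, reports the NADH left after a 5 min room-temperature reaction of 2 nM human LDH5 with 0.06 mM NADH and 0.2 mM pyruvate.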
# GLP1R cytotox: qHTS of GLP-1 Receptor Inverse Agonists: Cytotox Screen. HEK293 cAMP-luciferase reporter cells, luminescence, 24 h. AID 624418, 2012. 0.13% of 410,000 active. Potency, µM (series often up to 38.3 µM), most hits filed as inhibitors;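 note: loss of luciferase light is scored as toxicity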
#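 1536-well qHTS counterscreen of the MLSMR; 200 cells/uL, 12 h pre-incubation, 23 nL cpd, 24 h at 37 deg C 5% CO2, luciferase detection reagent, 12 min RT, luminescence. Inhibition = undesired.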
# GLP1R inv ag: qHTS of GLP-1 Receptor Inverse Agonists (Inhibition Mode) | Glucagon-like peptide 1 receptor (Homo sapiens), P43220 | HEK293 GLP-1R CRE-luciferase, luminescence, 24 h; GLP-1R form is constitutively active | Potency, µM (series often up to 38.3 µM), most hits filed as inhibitors | 1.6% of 410,000 active | AID 624417, 2012; note: nearly all actives have a fitted effect of over 55% in size
#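 Inverse agonists were sought by their lowering of basal cAMP reporter luciferase output in HEK293 cells stably carrying constitutively active human GLP-1R, after 24 h compound treatment.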
# Numbers stand for hits; . = inactive; ? = inconclusive; / = no result shown; ! = not active in a repeat; [ ] = another dose, or the depositor's remark. Unless noted, calls come from the whole dose curve; as a rule, active = well fitted curve in the direction sought with a large enough effect; inconclusive = small, poorly fitted or top-dose-only effect, or another doubt; inactive = no such curve, though single readings can be large; an effect the other way counts as inactive or inconclusive.
SMILES,GLP1R ag,ClpP mod,p53 reactivator,LDHA block,GLP1R cytotox,GLP1R inv ag
CCc1ccccc1Oc1nc2cc(-c3cccc(OC)c3)sc2c(=O)n1C,.,13µM,/,.,.,.
O=C(NC1CC(=O)N(c2ccccc2)C1)c1ccc(S(=O)(=O)N2CCCC2)cc1 (centres undefined),/,.,/,.,.,.
Cc1ccc(-c2nc(-c3cccs3)c(-c3cccs3)[nH]2)cc1,/,?,/,.,.,?
COc1ccc(NC(=O)C[C@H]2C(=O)N(Cc3cccnc3)C[C@@H]2Cc2ccccc2)cc1,.,.,/,.,.,.
Cc1ccc(C)c(SCC(=O)NCC(c2ccco2)N2CCCCC2)c1 (centres undefined),.,.,.,.,.,11µM
CC1CCCC/C1=N/Nc1ccc([N+](=O)[O-])cc1[N+](=O)[O-] (centres undefined),.,.,.,.,.,.
O=[N+]([O-])c1cccc(-c2nc(-c3cccs3)c(-c3cccs3)[nH]2)c1,.,.,.,.,.,2.5µM
COC1CCN(S(=O)(=O)c2cc(C(=O)O)ccc2Cl)CC1,/,/,/,.,/,/
CCCc1nc2ccccc2c(=O)n1/N=C/c1ccccc1O,.,.,.,.,.,4.5µM
Cc1ccc(C)c(NC(=O)Cn2c(-c3nonc3N)nc3ccccc32)c1,/,.,/,-33!,.,.
O=C(CSC1=NS(=O)(=O)c2ccccc2N1)Nc1ccc(F)cc1,.,/,.,.,?,?
COc1ccc(-c2oc(=O)c3cc(OC)c(OC)cc3c2-c2cc(F)cc(OC)c2)cc1,.,20µM,.,.,.,.
CC(C)(Oc1ccc(Cl)cc1)C(=O)NCC(c1ccco1)N1CCCCC1 (centres undefined),.,.,.,.,.,8.9µM
COC(=O)c1ccc(C2CC(=O)Nc3c2cc(Br)c2ccccc32)cc1 (centres undefined),/,/,/,-35,/,/
CC(C)CNC(=S)N1CCN(C(c2ccccc2)c2ccccc2)CC1,.,.,.,.,.,2.8µM
Cc1ccc2nc(-c3ccc(NC(=O)C(C)N4C(=O)c5ccccc5C4=O)cc3)sc2c1 (centres undefined),.,25µM,?,.,.,.
NC(=O)CSc1nnc(-c2cc(-c3cccs3)nc3ccccc23)o1,.,25µM,.,.,.,.
Cc1cc(NCCCn2ccnc2)n2ncc(-c3ccc(Cl)cc3)c2n1,.,20µM,?,.,?,.
Cn1c(=N)n(CC(=O)c2ccc(Cl)c(Cl)c2)c2ccccc21,.,.,.,.,.,7.1µM
CCCN1CCN(C(c2cc3cc(OCC)ccc3[nH]c2=O)c2nnnn2C2CCCCC2)CC1 (centres undefined),.,28.2µM,.,.,.,.
CCOc1ccc(S(=O)(=O)N(CC(=O)N2CCc3ccccc32)Cc2ccco2)cc1,.,.,.,.,.,8.91µM
CC(OC(=O)CCN=C1NS(=O)(=O)c2ccccc21)C(=O)Nc1ccc(F)c(F)c1F (centres undefined),.,31.6µM,.,.,.,.
COc1ccc(CCC(=O)NCC23CC4CC(CC(C4)C2)C3)cc1,.,.,.,.,.,6.3µM
O=C(CSc1nnc(NC(=O)Cc2ccccc2)s1)NCc1ccco1,.,/,.,.,.,.
CN(CCO)c1ccc(/C=N/NC(=O)C2CC2)cc1,/,/,/,.,/,/
SMILES,GLP1R ag,ClpP mod,p53 reactivator,LDHA block,GLP1R cytotox,GLP1R inv ag
O=C(c1ccc(NS(=O)(=O)c2ccc(F)cc2)cc1)N1CCN(c2ccccc2O)CC1,.,.,.,.,.,.
CCCc1nn2c(=O)cc(O)nc2s1,.,.,.,.,.,.
Cc1ccc(-c2cc3cccc[n+]3cc2-c2ccc(C)cc2)cc1,.,2.8µM,.,.,.,.
O=C(O)C1C2C=CC(O2)C1C(=O)NCc1ccc(Cl)cc1 (centres undefined),.,35µM,.,.,.,.
COCCCNc1nc2c(c(=O)n(Cc3ccc(OC)cc3)c(=O)n2C)n1C,.,.,.,.,.,.
O=[N+]([O-])c1cc(C(F)(F)F)ccc1Sc1ccc2ccccc2n1,.,.,.,.,.,10µM
O=C(CCC1COc2ccccc2O1)Nc1cccnc1 (centres undefined),.,.,.,.,.,.
COc1ccc(N(C)C(=O)CCS(=O)(=O)c2cccc3nonc23)c(OC)c1,.,.,.,.,.,.
Cc1nc2ccc(NC(=O)c3ccc(Cl)c(S(=O)(=O)N(C)c4ccccc4)c3)cc2s1,.,.,.,.,.,1.78µM
COc1cccc(CC(=O)N2CCN(c3nc(-c4ccc(Cl)cc4)no3)CC2)c1,/,/,/,.,/,/
COc1ccccc1OC(C)C(=O)Nc1nc(-c2ccc(S(=O)(=O)N3CCOCC3)cc2)cs1 (centres undefined),.,.,.,.,.,.
CCN(CC)CCN(Cc1cc2cc(C)c(C)cc2[nH]c1=O)C(=S)NCc1ccco1,.,/,.,.,?,10µM
C/C(=N\NC(=S)NCCc1ccccc1)c1ccc(C#N)cc1,.,.,.,.,.,.
CC(=O)NCc1ccc2[nH]c(C)cc2c1,.,.,.,.,.,.
O=C1c2ccccc2C(=O)C1c1ccc(O)cc1,.,/,.,.,.,.
Cc1occc1-c1nnc(SCC(=O)c2cc3ccccc3oc2=O)o1,.,28.2µM,.,.,.,.
CCOC(=O)c1cc2c(=O)n3ccccc3nc2n(C(C)C)c1=NC(=O)c1ccncc1,?,28.2µM,.,.,.,.
CC(=O)OC(C(=O)NC1CCCCC1)c1ccncc1 (centres undefined),.,.,.,.,.,.
Cc1cnc2c(S(=O)(=O)N(C)CC(=O)Nc3c(C)cccc3C)cccc2c1,/,/,/,.,/,/
Cc1cccc(NS(=O)(=O)c2ccc(S(=O)(=O)N3CCCC3)cc2)c1,.,.,/,.,.,?
O=C(Nc1ccc(F)c(Cl)c1)Nc1nnc([C@H]2C[C@H](O)[C@@H](CO)O2)s1,.,.,/,-48,.,.
CCCNC(=O)c1ccc2nc(-c3ccccc3)c(-c3ccccc3)nc2c1,.,28.2µM,.,.,.,3.55µM
O=C1CSC(c2nn(-c3ccccc3)cc2-c2cc3ccccc3oc2=O)N1Cc1ccco1 (centres undefined),.,35µM,.,.,.,?
COc1cccc(OC)c1C(=O)Nc1ccc(-c2nc3ncccc3o2)cc1,/,28µM,/,.,.,.
CC(C)c1cc(NCCN2CCOCC2)n2c(nc3ccccc32)c1C#N,.,.,/,.,.,.

# Screening results: PubChem, National Center for Advancing Translational Sciences (NCATS)
